The panel holds about 83,000 compounds, 20% with a hit somewhere; the sample as a whole holds those more often.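 How to read the values: 0–100, growth inhibition (40 = 60% inhibited); 0, no net growth; -100 to 0, cell death (-40 = 40% of starting cells died; -100 = all dead).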 Unmarked numbers belong to inactive results. The source made the active and inactive calls. The calls were made as follows: active = growth percent below 10; inactive = the rest.

What all share (test): NCI-60 one-dose screen, 48 h (100 = growth as untreated, 0 = no growth, -100 = all killed)
Details in all cases: 10 µM unless noted

In assay [1] the test system is T-47D breast.
Assay [2] relates to BT-549 breast.
The test system of assay [3] is MDA-MB-435 melanoma.
Assay [4] has as its system SW-620 colon.
Assay [5] concerns MCF7 breast.
For assay [6], the system named is HCT-116 colon.
Assay [7] has as its system HCC-2998 colon.
Assay [8] relates to KM12 colon.

For `Cc1ccc2nc3c(n2c1)C(=O)C(=O)c1ccccc1-3`, the growth in assay [1] was -44.1% (active); in assay [2] it was -96.4% (active); in assay [3] it was -69.6% (active); in assay [4], -80.5% (active); in assay [5], -64.1% (active); in assay [6] it was -50.4% (active). Further, the growth was -54% (active) in assay [7] and -26.6% (active) in assay [8].

Turning to `COc1ccc(CNC(=O)c2c(C)n([O-])c3cc(F)c(F)cc3[n+]2=O)cc1`, the growth in assay [1] was 67.8%; in assay [2], 80.3%; in assay [3], 106%; in assay [4], 71.1%; in assay [5] it was 55.9%; in assay [6], 97.8%. Further, the growth in assay [7] is -73.5% (active); in assay [8], 96.1%.

Turning to `COc1cccc2c1C(=O)c1c(O)c3c(c(O)c1C2=O)C[C@@](O)(C(C)=O)C[C@@H]3O[C@H]1C[C@H](N)[C@H](O)[C@H](C)O1`, the growth is -12.2% (active) in assay [1]; -58.8% (active) in assay [2]; -98.7% (active) in assay [3]; -12.8% (active) in assay [4]; 0% (active) in assay [5]; 0.333% (active) in assay [6]. Also, the growth was -70.4% (active) in assay [7] and -14.9% (active) in assay [8].

Consider `COc1ccc2cc(-c3nc4ccccc4[nH]3)c(=O)oc2c1`, for which the growth was 92.9% in assay [1]; 101% in assay [2]; 108% in assay [3]; 95.5% in assay [4]; 89.3% in assay [5]; 93% in assay [6]. Moreover, the growth is 78.3% in assay [7] and 93.8% in assay [8].

Regarding `O=C1CNc2cc(Cl)ccc2N1`, the growth is 99.5% in assay [1]; 97.7% in assay [2]; 114% in assay [3]; 105% in assay [4]; 102% in assay [5]; 104% in assay [6]. Further, the growth in assay [7] is 104%; in assay [8] it was 103%.

Regarding `COc1cccc(N2CCN(CC(=O)N3CCN(c4nnc(-c5ccc(Cl)cc5)c(-c5ccc(Cl)cc5)n4)CC3)CC2)c1`, the growth in assay [1] was 27.2%; in assay [2], 88.4%; in assay [3], 70.9%; in assay [4], 72.3%; in assay [5], 41.2%; in assay [6], 40.1%. In addition, the growth is 80.6% in assay [7] and 56.5% in assay [8].

As for `c1ccc(CN=C(NCc2ccccc2)NCc2ccccc2)cc1`, the growth in assay [1] is 26.3%; in assay [2] it was 82.2%; in assay [3], 66.9%; in assay [4] it was 77.3%; in assay [5], 36.5%; in assay [6], 46.4%. For the same compound, the growth in assay [8] is 62.6%.

`C=CCN(/C=C/CN(CC=C)CC=C)CC=C`: the growth in assay [1] was 101%; in assay [2], 100%; in assay [3], 105%; in assay [4] it was 102%; in assay [5] it was 97%; in assay [6] it was 102%. For the same compound, the growth in assay [7] is 110%; in assay [8], 105%.

Turning to `COc1ccccc1-n1c(-c2ccc(O)cc2C)cn2c3c(=O)[nH]c(=O)n(C)c3nc12`, the growth in assay [1] is 77.3%; in assay [2], 135%; in assay [3], 101%; in assay [4], 94.7%; in assay [5] it was 91.7%; in assay [6], 97%. For the same compound, the figures for the growth in assay [7] and in assay [8] were 104% and 103%, respectively.

Turning to `CCN1CCN(c2nc(NNC(=O)Cc3ccccc3)nc(N3CCN(C(c4ccccc4)c4ccccc4)CC3)n2)CC1`, the growth in assay [1] is 29.9%; in assay [2] it was 88.1%; in assay [3], -33.7% (active); in assay [4] it was 16.5%; in assay [5], 33.9%; in assay [6], 28.3%. Further, the growth in assay [7] is 38.5%; in assay [8], 59%.

Turning to `Cc1cc(C)nc(NS(=O)(=O)c2ccc(Nc3nc4nc(SCc5ccccc5)nc(-c5ccc(O)cc5)c4c(=O)[nH]3)cc2)n1`, the growth in assay [1] is 79.1%; in assay [2], 107%; in assay [3], 94.9%; in assay [4] it was 101%; in assay [5] it was 104%; in assay [6] it was 103%. Also, the growth in assay [7] is 100%; in assay [8] it was 107%.

`N/C(=N\C(N)=N\c1nc2ccccc2s1)c1ccnc(Cl)c1`: the growth is 60.8% in assay [1]; 38% in assay [2]; -34.9% (active) in assay [3]; 16.8% in assay [4]; 31.5% in assay [5]; 31.7% in assay [6]. For the same compound, the growth is 62.7% in assay [7] and 32% in assay [8].

Take `CSc1nc2nc3c(c(-c4ccc(C)cc4)c2c(=O)[nH]1)CN(C)C/C3=C\c1ccc(C)cc1`: the growth in assay [1] was 103%; in assay [2], 114%; in assay [3], 91.8%; in assay [4] it was 103%; in assay [5] it was 87%; in assay [6] it was 101%. Also, the values for the growth in assay [7] and in assay [8] were 96.5% and 101%, respectively.

For the compound `NC(=O)NS(=O)(=O)c1ccc(N2N=C(C(F)(F)F)CC2c2cc(C(F)(F)F)cc(C(F)(F)F)c2)cc1` (configuration not stated), the growth was 72.4% in assay [1]; 98% in assay [2]; 40% in assay [3]; 82.6% in assay [4]; 49.7% in assay [5]; 55.9% in assay [6]. Besides, the growth in assay [7] was 88.2%; in assay [8] it was 71%.

With `Nc1ccc2c(c1Br)Cc1ccccc1-2`, the growth is 87.8% in assay [1]; 89% in assay [2]; 110% in assay [3]; 98.1% in assay [4]; 51% in assay [5]; 98.2% in assay [6]. Besides, the growth in assay [7] was 99.1%; in assay [8], 103%.

Take `CC(=O)c1ccccc1NC(=O)C(C)(c1ccccc1)c1ccccc1`: the growth in assay [1] is 67.7%; in assay [2], 75.7%; in assay [3] it was 98.6%; in assay [4] it was 93.4%; in assay [5], 102%; in assay [6], 42.1%. Moreover, the growth in assay [7] was 108%; in assay [8] it was 85%.

As to `CC(NNC(=S)N1CCCCCC1)c1ccc2ccccc2n1` (configuration not stated), the growth in assay [1] is 29.8%; in assay [2] it was 66.6%; in assay [3], 40.6%; in assay [4] it was 36%; in assay [5] it was 16.5%; in assay [6], 26.5%. The growth was 36.6% in assay [7] and 34.9% in assay [8].

As to `CC(=O)c1nn(-c2ccccc2)c(=Nc2ccccc2)cc1C`, the growth in assay [1] was 88.2%; in assay [2], 99%; in assay [3] it was 112%; in assay [4], 104%; in assay [5], 93.4%; in assay [6], 98.2%. Also, the growth was 100% in assay [7] and 99% in assay [8].

Turning to `O=[N+]([O-])c1ccc(NS(=O)(=O)c2ccc(Cl)c(Cl)c2)cc1`, the growth in assay [1] was 60.2%; in assay [2] it was 76.8%; in assay [3] it was 88.9%; in assay [4] it was 103%; in assay [5] it was 79.7%; in assay [6], 85.3%. Besides, the growth was 68.9% in assay [7] and 90.1% in assay [8].

Consider `O=C(CC(C(=O)c1ccccc1)N1CCN(Cc2ccccc2)CC1)c1ccccc1` (configuration not stated), for which the growth in assay [1] is 45.6%; in assay [2], 101%; in assay [3], 109%; in assay [4], 11.8%; in assay [5], 52.1%; in assay [6], 22.8%. In addition, in assay [8], the growth is 101%.

In the case of `C[C@]12CCC(=O)C=C1CC[C@H]1[C@@H]3C[C@@H](O)[C@](O)(C(=O)CO)[C@@]3(C)C[C@H](O)[C@@]12F`, the growth in assay [1] was 103%; in assay [2], 99.4%; in assay [3], 99.7%; in assay [4], 95.5%; in assay [5] it was 86.1%; in assay [6] it was 90.6%. Besides, the growth in assay [8] is 102%.

With `COc1ccc(CNC(=O)c2c(C)n([O-])c3ccc(OC)cc3[n+]2=O)cc1`, the growth in assay [1] is 115%; in assay [2], 83.5%; in assay [3], 115%; in assay [4] it was 107%; in assay [5] it was 101%; in assay [6], 106%. Further, in assay [8], the growth was 97.1%.

As for `OC(c1cc(-c2cccc(Cl)c2)nc2ccccc12)C1CCCCN1` (configuration not stated), the growth in assay [1] is -71.6% (active); in assay [2], 67%; in assay [3], -56.9% (active); in assay [4], -66.6% (active); in assay [5], -86.9% (active); in assay [6] it was -89.8% (active). In addition, in assay [8], the growth was -88.1% (active).

Regarding `COC(=O)c1cc2c(/C=C3/NC(=S)NC3=O)coc2n1C`, the growth is 80.3% in assay [1]; 72.9% in assay [2]; 94.7% in assay [3]; 96.6% in assay [4]; 81.3% in assay [5]; 96.8% in assay [6]. Also, the growth in assay [7] is 103%; in assay [8], 96.5%.

Consider `CC(=O)c1ccc(NS(=O)(=O)c2ccc([N+](=O)[O-])cc2)cc1`, for which the growth in assay [1] was 86.3%; in assay [2], 102%; in assay [3] it was 122%; in assay [4], 108%; in assay [5] it was 99.3%; in assay [6], 102%. Further, the growth in assay [8] is 111%.

Take `Cc1ccc(N/N=C(/C(=O)c2ccc(Cl)cc2)c2nc(C)cc(=O)[nH]2)cc1`: the growth is 88.3% in assay [1]; 118% in assay [2]; 123% in assay [3]; 91% in assay [5]; 86.9% in assay [6]; 116% in assay [7]. For the same compound, the growth in assay [8] was 115%.

Turning to `O=C(NCCNC(=O)Oc1cccc2ccccc12)Oc1cccc2ccccc12`, the growth in assay [1] was 71.7%; in assay [2], 105%; in assay [3] it was 114%; in assay [4], 102%; in assay [5], 84.4%; in assay [6], 99.7%. Besides, the growth in assay [8] was 104%.

On to `Cc1sc2nc3c4ccccc4c(NCCCN(C)C)nn3c(=O)c2c1C`, for which the growth was 85.2% in assay [1]; 66.7% in assay [2]; 24.8% in assay [3]; -43.7% (active) in assay [4]; 23.8% in assay [5]; 36.1% in assay [6]. For the same compound, in assay [8], the growth is 31.5%.

Take `O=C(Oc1ccccc1)C(Br)C(Br)c1ccccc1` (configuration not stated): the growth in assay [1] is 94%; in assay [2] it was 99.9%; in assay [3], 94.5%; in assay [4] it was -77% (active); in assay [5] it was 49.5%; in assay [6] it was 61.2%. Further, the growth in assay [8] is 71.9%.

The values above are taken from PubChem BioAssay (NCI).
